Results on 25 molecules are retold here after ChEMBL document CHEMBL1157539, “Thousands of chemical starting points for antimalarial lead identification” (Nature, 2010).

Molecules are shown by their SMILES. “And” between values parts separate entries of the source, which are not always exact repeats. Identical values can stand only once.

The assay has as its system Plasmodium falciparum. In words: GSK_TCMDC: Inhibition of Plasmodium falciparum 3D7 in whole red blood cells, using parasite LDH activity as an index of growth. Test compounds present at 2uM. It is filed as functional.
On to `O=C(NC1CCC(CN2CCC(c3c[nH]c4ccccc34)CC2)CC1)c1cc2ccccc2s1` (stereo not given), for which the Inhibition is 98% and 100%.
The molecule `CC(C)C[C@H](Nc1ccc(C#N)c2ccccc12)C(=O)N[C@@H]1CCCc2ccccc21.O=C(O)C(F)(F)F` showed an Inhibition of 99%.
`Cc1c(C(=O)NC2CCC(CN3CCC(c4c[nH]c5ccccc45)CC3)CC2)cnn1-c1c(Cl)cc(Cl)cc1Cl` (stereo not given) came in with an Inhibition of 100%.
Next, `O=C(NC1CCC(CN2CCC(c3c[nH]c4ccccc34)CC2)CC1)c1cn(Cc2ccccc2)c2ccccc12` (stereo not given): 91%; `CC[C@H]1CN2CC[C@H]1C[C@@H]2[C@@H](O)c1ccnc2ccc(OC)cc12.Cl`: 100%; `COc1ccc(OC)c(C(O)C(C)NCc2cc(Cl)ccc2O)c1.Cl` (stereo not given): 97%.
With `CC(C)c1ccc(C=CC(=O)NC2CCC(CN3CCC(c4c[nH]c5ccccc45)CC3)CC2)cc1` (stereo not given), the Inhibition is 100%.
The value for `CNC(=O)c1ccc2[nH]cc(C3CCN(CC4CCC(NC(=O)/C=C/c5ccc(Cl)c(Cl)c5)CC4)CC3)c2c1` (stereo not given) was 100%.
Molecule `CC(Cc1ccc(C(C)(C)C)cc1)NCC(O)c1ccccc1.Cl` (stereo not given) showed an Inhibition of 94%.
Next, `O=C(O)/C=C\C(=O)O.OC1(c2ccc(Cl)c(C(F)(F)F)c2)CCN(CCOC2c3ccccc3CSc3ccc(Cl)cc32)CC1` (stereo not given): 95%.
In turn, `CN(C)CCCOc1ccc(CN2CCC(c3c[nH]c4ccc(NCC5CCCCC5)cc34)CC2)cc1.O=C(O)C(F)(F)F` had an Inhibition of 99%.
As to `O=c1c2ccccc2nc(/C=C/c2ccc([N+](=O)[O-])cc2)n1-c1ccccn1`, the Inhibition turned out to be 98%.
`COc1ccccc1CC(C)NCC(O)c1cccc(Cl)c1` (stereo not given) gave an Inhibition of 97%.
Next, `O=C(O)c1ccc2nc(-c3ccc(-c4ccccc4)cc3)n(C3CCN(Cc4ccc(-c5ncc[nH]5)cc4)CC3)c2c1`: 91%; `COC(=O)c1ccc(CC(C)NCC(O)c2cccc(C(F)(F)F)c2)cc1C` (stereo not given): 93%; `O=C(NC1CCC(CN2CCC(c3c[nH]c4ccccc34)CC2)CC1)c1cc(-c2ccccc2)c(C(F)(F)F)s1` (stereo not given): 100%.
`CC[C@H]1CN2CC[C@@H]1C[C@H]2[C@H](O)c1cc(-c2c(C)noc2C)nc2ccc(OC)cc12.Cl` came in with an Inhibition of 100%.
Regarding `COC(=O)/C=C/c1ccc(CC(C)NCC(O)c2cccc(Br)c2)cc1` (stereo not given), the Inhibition is reported as 97%.
Molecule `Cc1cc(CN2CCN(CCOC(c3ccccc3)c3ccccc3)CC2)ccc1O` had an Inhibition of 97%.
`Cc1c(C)c2c(c(C)c1O)CC[C@](C)(C(=O)NC1CCC(CN3CCC(c4c[nH]c5ccccc45)CC3)CC1)O2` (stereo not given in full): the Inhibition is 96% and 85%.
For the molecule `CCOc1ccc2nccc([C@@H](O)[C@@H]3C[C@@H]4CCN3C[C@@H]4CC)c2c1.Cl` [ETHYLHYDROCUPREINE HYDROCHLORIDE], the Inhibition is 98%.
The molecule `COc1ccc(CC(C)NCC(O)c2cccc(Cl)c2)cc1C` (stereo not given) registered an Inhibition of 89%.
`Cn1nc(-c2ccc(S(=O)(=O)N3CCC(CN4CCC(c5c[nH]c6ccccc56)CC4)CC3)s2)cc1C(F)(F)F` showed an Inhibition of 93%.
In turn, `COCCNCc1ccc(-c2ccc(CN(C(=O)Nc3ccccc3)C3CCN(Cc4ccccc4)CC3)cc2)cc1.O=C(O)C(F)(F)F` came in with an Inhibition of 98%.
Next, `CN1CC[C@H](N(Cc2ccccc2F)c2ccc(C#N)c(Cl)c2)C1`: 88%.

What is called Inhibition is the drop in the measured response relative to a control, in per cent.
